Test results: the supplement of paper PMC10849652
About 8,800 targets were measured; listed, in parts, are those with a hit and a random draw of the rest. About 0.5% of all pairs of compound and target were hits.

Each target was assayed with Cc1cn(-c2cc(NC(=O)c3ccc(C)c(Nc4nccc(-c5cccnc5)n4)c3)cc(C(F)(F)F)c2)cn1 [nilotinib] (assay: log2 fold change, soluble protein after heating vs DMSO (PISA); higher = thermal stabilisation; K562 lysate, 10 uM; active = over 0.2 and 3.5 SD of the protein, either way, in both replicates (recomputed)).
How it was run: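 Following dounce homogenisation of K562 pellets in PBS pH 7.4 with 1 mM MgCl2, crude extract at 1 mg/mL protein was incubated for 30 min with 10 μM compound. Aliquots were then heated for 3 min over 48°C-58°C and pooled, NP-40 was added to 0.5% at 4°C, and soluble protein was recovered as the supernatant at 21,000xg for 90 min. Channel-sum-equalised TMTpro 16plex LC-MS/MS quantified this protein. Each value, from duplicates, is a log-two fold change in thermal stability relative to solvent controls.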

Sequence of UniProt P09429 (P09429 whole entry, looked up): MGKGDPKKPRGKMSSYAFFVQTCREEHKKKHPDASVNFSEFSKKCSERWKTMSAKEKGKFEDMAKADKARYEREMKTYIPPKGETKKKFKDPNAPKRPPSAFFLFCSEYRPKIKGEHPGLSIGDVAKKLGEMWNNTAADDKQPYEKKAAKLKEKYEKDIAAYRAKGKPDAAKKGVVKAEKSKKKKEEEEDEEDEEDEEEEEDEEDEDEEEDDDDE
Sequence of UniProt P62873 (P62873 whole entry, looked up): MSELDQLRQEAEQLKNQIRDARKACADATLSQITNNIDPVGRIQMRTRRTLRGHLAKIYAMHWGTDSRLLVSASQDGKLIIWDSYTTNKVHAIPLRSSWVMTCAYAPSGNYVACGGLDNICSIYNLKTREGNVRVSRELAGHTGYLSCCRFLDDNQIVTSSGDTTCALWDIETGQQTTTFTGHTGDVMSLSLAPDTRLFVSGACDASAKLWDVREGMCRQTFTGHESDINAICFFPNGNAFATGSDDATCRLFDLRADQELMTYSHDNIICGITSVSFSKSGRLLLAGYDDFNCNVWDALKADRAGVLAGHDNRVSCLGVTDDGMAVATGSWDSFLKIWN
Sequence of UniProt Q9Y5Q9 (Q9Y5Q9 whole entry, looked up): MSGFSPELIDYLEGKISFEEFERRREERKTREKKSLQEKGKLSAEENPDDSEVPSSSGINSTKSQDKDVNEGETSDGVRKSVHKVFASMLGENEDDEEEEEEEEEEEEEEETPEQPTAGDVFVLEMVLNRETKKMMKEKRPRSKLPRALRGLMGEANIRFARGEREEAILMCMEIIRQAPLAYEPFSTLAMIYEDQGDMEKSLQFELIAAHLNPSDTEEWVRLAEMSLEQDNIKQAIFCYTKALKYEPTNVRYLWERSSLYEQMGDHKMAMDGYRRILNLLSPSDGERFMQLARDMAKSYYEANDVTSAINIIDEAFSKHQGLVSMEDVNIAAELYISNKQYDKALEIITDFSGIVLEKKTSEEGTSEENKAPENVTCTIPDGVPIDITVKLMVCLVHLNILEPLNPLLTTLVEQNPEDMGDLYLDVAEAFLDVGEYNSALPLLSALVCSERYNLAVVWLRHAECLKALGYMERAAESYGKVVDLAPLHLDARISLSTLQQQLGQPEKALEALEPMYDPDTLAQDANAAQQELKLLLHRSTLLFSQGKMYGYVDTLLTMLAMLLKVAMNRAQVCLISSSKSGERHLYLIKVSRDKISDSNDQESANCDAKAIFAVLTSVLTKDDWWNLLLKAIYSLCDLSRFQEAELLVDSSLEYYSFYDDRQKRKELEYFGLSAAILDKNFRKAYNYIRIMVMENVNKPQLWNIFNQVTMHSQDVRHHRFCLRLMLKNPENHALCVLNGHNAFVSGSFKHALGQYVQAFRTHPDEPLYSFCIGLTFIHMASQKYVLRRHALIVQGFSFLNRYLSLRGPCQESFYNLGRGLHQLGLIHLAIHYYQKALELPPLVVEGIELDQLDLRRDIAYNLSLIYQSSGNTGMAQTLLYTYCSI
Sequence of UniProt P13598 (P13598 whole entry, looked up): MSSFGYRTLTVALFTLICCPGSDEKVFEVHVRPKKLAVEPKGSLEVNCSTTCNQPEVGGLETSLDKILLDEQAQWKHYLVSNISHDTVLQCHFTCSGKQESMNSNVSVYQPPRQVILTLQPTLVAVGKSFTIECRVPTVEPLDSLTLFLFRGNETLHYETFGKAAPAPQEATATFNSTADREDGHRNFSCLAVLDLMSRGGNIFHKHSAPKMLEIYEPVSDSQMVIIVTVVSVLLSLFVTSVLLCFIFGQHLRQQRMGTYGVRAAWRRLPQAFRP
Sequence of UniProt Q58FG1 (Q58FG1 whole entry, looked up): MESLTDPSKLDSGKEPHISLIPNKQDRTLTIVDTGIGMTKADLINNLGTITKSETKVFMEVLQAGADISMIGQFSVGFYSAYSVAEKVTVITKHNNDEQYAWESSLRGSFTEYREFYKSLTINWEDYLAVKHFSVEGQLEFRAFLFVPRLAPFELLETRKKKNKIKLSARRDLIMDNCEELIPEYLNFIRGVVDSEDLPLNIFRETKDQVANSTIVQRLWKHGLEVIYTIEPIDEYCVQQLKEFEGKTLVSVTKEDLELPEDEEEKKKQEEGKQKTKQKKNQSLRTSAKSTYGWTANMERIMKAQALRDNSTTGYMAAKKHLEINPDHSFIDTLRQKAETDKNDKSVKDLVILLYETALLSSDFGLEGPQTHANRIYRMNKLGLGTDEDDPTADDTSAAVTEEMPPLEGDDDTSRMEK
Sequence of UniProt P51617 (P51617 whole entry, looked up): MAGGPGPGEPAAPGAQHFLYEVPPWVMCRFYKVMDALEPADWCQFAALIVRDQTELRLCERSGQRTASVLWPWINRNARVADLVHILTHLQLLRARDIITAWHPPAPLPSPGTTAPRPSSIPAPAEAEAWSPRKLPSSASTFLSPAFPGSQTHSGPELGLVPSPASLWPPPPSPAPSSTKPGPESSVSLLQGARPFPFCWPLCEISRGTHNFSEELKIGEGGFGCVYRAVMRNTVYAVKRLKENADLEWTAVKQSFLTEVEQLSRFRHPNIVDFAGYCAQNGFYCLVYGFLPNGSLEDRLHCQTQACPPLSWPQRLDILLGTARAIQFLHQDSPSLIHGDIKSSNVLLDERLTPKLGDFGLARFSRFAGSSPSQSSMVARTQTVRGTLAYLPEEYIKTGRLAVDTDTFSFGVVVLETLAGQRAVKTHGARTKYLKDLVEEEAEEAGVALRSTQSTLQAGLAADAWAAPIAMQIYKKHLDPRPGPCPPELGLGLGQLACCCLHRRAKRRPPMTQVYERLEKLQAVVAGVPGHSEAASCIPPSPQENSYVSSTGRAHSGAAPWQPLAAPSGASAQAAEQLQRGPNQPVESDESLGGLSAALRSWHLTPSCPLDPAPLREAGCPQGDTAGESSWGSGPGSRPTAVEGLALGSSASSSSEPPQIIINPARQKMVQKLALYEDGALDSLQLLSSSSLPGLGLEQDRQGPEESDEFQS
Sequence of UniProt Q9UBN7 (Q9UBN7 whole entry, looked up): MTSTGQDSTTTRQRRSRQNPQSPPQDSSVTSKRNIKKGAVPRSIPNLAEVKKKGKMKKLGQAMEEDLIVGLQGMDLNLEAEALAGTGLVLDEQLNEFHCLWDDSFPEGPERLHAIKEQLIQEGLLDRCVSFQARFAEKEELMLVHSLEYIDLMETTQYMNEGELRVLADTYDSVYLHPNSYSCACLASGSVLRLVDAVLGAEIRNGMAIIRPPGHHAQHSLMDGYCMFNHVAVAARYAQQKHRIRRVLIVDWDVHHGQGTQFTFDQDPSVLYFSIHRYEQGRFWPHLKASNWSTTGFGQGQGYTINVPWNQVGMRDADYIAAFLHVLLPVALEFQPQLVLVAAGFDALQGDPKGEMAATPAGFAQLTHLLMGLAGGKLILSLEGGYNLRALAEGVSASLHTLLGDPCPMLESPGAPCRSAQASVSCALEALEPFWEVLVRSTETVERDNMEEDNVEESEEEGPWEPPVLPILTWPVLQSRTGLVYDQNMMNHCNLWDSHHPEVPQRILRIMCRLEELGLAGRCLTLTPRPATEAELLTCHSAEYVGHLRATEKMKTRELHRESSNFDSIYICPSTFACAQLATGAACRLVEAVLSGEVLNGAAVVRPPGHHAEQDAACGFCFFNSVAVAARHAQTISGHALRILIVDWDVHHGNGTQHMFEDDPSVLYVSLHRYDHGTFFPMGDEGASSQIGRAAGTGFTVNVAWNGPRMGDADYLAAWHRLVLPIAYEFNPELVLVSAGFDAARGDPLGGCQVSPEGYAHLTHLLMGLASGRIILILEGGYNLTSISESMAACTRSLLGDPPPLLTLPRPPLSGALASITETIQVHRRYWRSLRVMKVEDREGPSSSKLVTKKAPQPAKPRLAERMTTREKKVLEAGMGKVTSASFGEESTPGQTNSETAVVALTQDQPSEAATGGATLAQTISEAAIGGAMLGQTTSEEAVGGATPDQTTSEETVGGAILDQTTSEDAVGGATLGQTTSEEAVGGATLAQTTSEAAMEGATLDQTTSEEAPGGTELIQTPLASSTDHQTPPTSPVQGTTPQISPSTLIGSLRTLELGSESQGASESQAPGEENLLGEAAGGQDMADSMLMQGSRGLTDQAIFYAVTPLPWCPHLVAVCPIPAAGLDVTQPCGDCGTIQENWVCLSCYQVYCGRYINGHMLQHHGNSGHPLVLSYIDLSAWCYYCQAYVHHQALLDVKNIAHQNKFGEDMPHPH
Sequence of UniProt P55795 (P55795 whole entry, looked up): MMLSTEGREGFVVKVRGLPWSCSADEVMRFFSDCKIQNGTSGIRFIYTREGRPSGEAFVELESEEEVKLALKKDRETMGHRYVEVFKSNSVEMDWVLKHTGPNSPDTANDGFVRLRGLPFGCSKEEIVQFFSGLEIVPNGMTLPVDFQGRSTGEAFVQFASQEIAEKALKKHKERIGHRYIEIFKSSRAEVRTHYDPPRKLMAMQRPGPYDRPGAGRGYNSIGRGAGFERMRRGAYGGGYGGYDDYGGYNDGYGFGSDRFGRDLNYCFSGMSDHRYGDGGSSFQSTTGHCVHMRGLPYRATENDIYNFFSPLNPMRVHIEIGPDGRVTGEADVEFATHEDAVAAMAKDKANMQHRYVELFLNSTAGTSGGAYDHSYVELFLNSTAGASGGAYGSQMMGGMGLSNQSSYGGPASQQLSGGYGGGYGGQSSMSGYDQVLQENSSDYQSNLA
Sequence of UniProt P50053 (P50053 whole entry, looked up): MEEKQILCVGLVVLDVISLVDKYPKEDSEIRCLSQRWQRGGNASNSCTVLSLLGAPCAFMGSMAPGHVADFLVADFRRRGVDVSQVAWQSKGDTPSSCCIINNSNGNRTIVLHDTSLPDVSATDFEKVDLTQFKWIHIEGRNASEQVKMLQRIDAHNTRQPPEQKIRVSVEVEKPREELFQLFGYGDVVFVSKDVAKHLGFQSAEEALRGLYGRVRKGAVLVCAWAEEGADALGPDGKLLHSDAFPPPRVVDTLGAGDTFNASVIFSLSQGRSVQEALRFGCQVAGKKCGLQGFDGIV

Target	log2 fold change
HMGB1 (UniProt P09429)	0.056 (inactive)
IGF2BP2 (UniProt Q9Y6M1)	-0.051 (inactive)
GNB1 (UniProt P62873)	0.075 (inactive)
IRAK1 (UniProt P51617)	-0.036 (inactive)
GRK6 isoform 2 (UniProt P43250)	-0.024 (inactive)
ICAM2 (UniProt P13598)	0.081 (inactive)
IMMT (UniProt C9J406)	-0.044 (inactive)
GUSB (UniProt P08236)	0.028 (inactive)
HSPA14 (UniProt Q0VDF9)	-0.032 (inactive)
HNRNPH2 (UniProt P55795)	-0.07 (inactive)
HDAC6 (UniProt Q9UBN7)	0.078 (inactive)
HSP90AA4P (UniProt Q58FG1)	-0.157 (inactive)
KHK isoform 2 (UniProt P50053)	-0.004 (inactive)
GTF3C3 (UniProt Q9Y5Q9)	0.035 (inactive)
H4C1 (UniProt P62805)	0.051 (inactive)
HSPB1 (UniProt P04792)	-0.001 (inactive)
GNL3 (UniProt Q9BVP2)	0.008 (inactive)
KDM5C (UniProt P41229)	-0.021 (inactive)
GOLGA1 (UniProt Q92805)	0.033 (inactive)
KATNBL1 (UniProt Q9H079)	-0.057 (inactive)
HNRNPM (UniProt P52272)	0.022 (inactive)
HEATR3 (UniProt Q7Z4Q2)	0.023 (inactive)
HNRNPUL1 (UniProt Q9BUJ2)	-0.291 (active)
